Screens (PubChem BioAssay)
aSyn UTR inh – 5' untranslated region of α-synuclein, MLPCN primary screen; alpha-synuclein 5'UTR reporter, inhibitor activity; 300,000 tested, 0.82% active; inhibition, % (tested at 7.5 µM); in the data active = inhibition above about 60%;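 note: H4 neuroglioblastoma cells stably carrying SNCA 5'UTR luciferase fusion; 0% = DMSO wells and 100% = positive control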
BaF3 parental – parental Ba/F3 viability inhibition as JAK2V617F counter-screen. CellTiter-Glo ATP luminescence. 220,000 tested, 1.1% active. inhibition, % at 5.6 µM;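 active = inhibition above a per-campaign cutoff, the mean inhibition of all tested compounds plus 3 SD, cut at about 27% in these data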;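 note: 0% = DMSO wells and 100% = JAK Inhibitor I control wells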
KLF5 inhibitor – inhibitors of KLF5 expression. DLD-1 KLF5 promoter-luciferase reporter, luminescence. inhibition, % at 5 µM. 290,000 tested, 0.23% active. AID 1700;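 active = inhibition above a per-plate limit of that plate's mean compound inhibition plus 3 SD, cut at about 60% in these data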;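 note: 0% = DMSO wells and 100% = LY294002 at 200 µM; higher means less KLF5 promoter-driven luciferase light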
APP 5UTR inh – APP translation inhibition; SH-SY5Y APP 5'UTR-luciferase reporter, luminescence; inhibition, % at 2 µM; 190,000 tested, 0.82% active;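 active = inhibition above a set limit, derived from the sample mean plus 3 SD, cut at about 45% in these data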
IEC-6 cytotox – IEC-6 cytotoxicity, counter-screen for KLF5 inhibitors. luminescence viability. inhibition, % at 5 µM. 290,000 tested, 0.78% active. AID 1825;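 note: 0% = plate median of test compound wells and 100% = cytotoxic reference compound wells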
Ba/F3 V617F tox – reduce viability of Ba/F3 cells dependent on JAK2V617F; Ba/F3 EpoR-JAK2V617F viability, ATP luminescence; inhibition, % at 5.6 µM; 220,000 tested, 1.1% active;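 active = inhibition above the campaign mean plus 3 SD over all tested compounds, cut at about 24% in these data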;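 note: cytokine-independent growth of Ba/F3 cells driven by EpoR plus mutant JAK2; 0% = DMSO-treated cells and 100% = JAK inhibitor I control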
IEC-6 tox confirm – IEC-6 cytotoxicity, confirmation assay; AID 1907; IEC-6 rat intestinal epithelial viability, luminescence; 1,900 tested, 63% active; inhibition, % at 5 µM; shares compounds with IEC-6 cytotox;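 note: 0% = vehicle and 100% = reference cytotoxic drug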
Numbers without * were called inactive; ? = inconclusive; . = no result shown. Only some compounds are listed: those with a hit (about 2.2% of all), similar ones and a draw of the others. Cut-off read from the data, not from the text of the source, unless noted: active = inhibition above about 22%; inactive = the rest.

SMILES	aSyn UTR inh	BaF3 parental	KLF5 inhibitor	APP 5UTR inh	IEC-6 cytotox	Ba/F3 V617F tox	IEC-6 tox confirm
Cc1noc(C)c1C(=O)N1CCCC1	-9	4	-30	5	2	3	.
N/C(=N\OC(=O)CCCc1ccccc1)c1ccccc1Cl	-98	.	-20	.	6	.	.
O=C(N/N=C/c1ccco1)c1cc(-c2ccncc2)nc2ccccc12	-27	.	43	.	31*	.	-1
O=c1oc2ccccc2c(Nc2cccc3cccnc23)c1[N+](=O)[O-]	-19	6	-7	-16	61*	2	-6
CCOCCCNc1ncnc2c1[nH]c1ccccc12	-20	22	-10	-7	10	3	.
Cc1cccc(NC(=O)CSc2nnc(CNC(=O)c3ccco3)o2)c1	22	.	-26	.	4	.	.
CCc1cc(C(=O)N/N=C/c2ccc(OC)cc2)c2ccccc2n1	-38	.	49	.	30*	.	17
Cc1cnc(NC(=O)CC(C)c2ccccc2)s1 (stereo not given)	-196	.	28	.	33*	.	23*
COc1cc(OC)cc(C(=O)N2CC(=O)Nc3ccccc32)c1	31	.	52	.	74*	.	56*
CN(CCO)c1cnccn1	8	0	-18	-82	-6	-1	.
CCCNC(=O)c1cc2c3ccccc3n(C)c2s1	-46	8	-6	.	5	-1	.
COC(=O)c1cccc(Nc2c3c(nc4ccccc24)CCC3)c1	-34	.	-7	.	28*	.	8
CCOc1ccc(OCCCCn2cnc3ccccc3c2=O)cc1	21	-1	11	-10	0	-2	.
COc1ccccc1C(=O)Nc1ccc2c(c1)nc(CCNC(=O)c1ccccc1)n2C	-10	76*	45	.	60*	85*	43*
CCOC(=O)c1[nH]c(C)c(C(=O)Nc2cc(OC)ccc2OC)c1C	36	75*	60	91*	86*	75*	61*
O=C(COc1ccc(Cl)cc1)NCc1nnc(SCC(=O)N2CCCCCC2)o1	-3	6	-23	6	-5	1	.
CC(C)[C@H](NC(=O)c1ccccc1Cl)C(=O)Nc1nc(-c2ccccn2)cs1	64*	12	27	3	40*	0	40*
CCCc1nnc(SCC(=O)NC2CCCCC2)n1CCOC	-7	.	-11	.	2	.	.
CS(=O)(=O)/C(C#N)=C\c1cnc(S(=O)(=O)c2ccccc2)s1	-37	.	-21	.	36*	.	9
COc1ccc(-n2c(C)cc(/C=N/Nc3nnc(C)n3N)c2C)cc1	24	5	11	-4	100*	16	-4
Cc1cc(C)cc(NC(=O)c2ccc([N+](=O)[O-])o2)c1	-31	59*	9	71*	103*	95*	24*
COc1ccc(C2=Nc3cccc4cccc(c34)N2)cc1	2	-3	-19	-2	4	-4	.
O=C(CNCc1ccccc1)Nc1ccc(Oc2ccccc2)cc1	20	52*	32	-14	60*	62*	6
CC(C)CC(=O)N1CCN(Cc2ccc(Cl)cc2)CC1	11	.	-27	.	5	.	.
N#CCN1C(=O)C2CCCN2c2ccc(S(=O)(=O)N3CCOCC3)cc21 (stereo not given)	19	3	7	-8	-1	2	.
SMILES	aSyn UTR inh	BaF3 parental	KLF5 inhibitor	APP 5UTR inh	IEC-6 cytotox	Ba/F3 V617F tox	IEC-6 tox confirm
NS(=O)(=O)c1ccc(Oc2ccc(S(N)(=O)=O)cc2)cc1	8	9	-45	-15	-2	6	.
COc1ccc(-c2c[n+]3c(n2-c2ccc(C)cc2)CCCCC3)cc1	1	73*	-12	.	29*	94*	21
C/C(=N\NC(=O)c1ccc(C)cc1)c1c(C)[nH]n(-c2ccccc2)c1=O	67*	.	-28	.	44*	.	25*
N#CC1=C(N)Oc2ccc3ccccc3c2C1c1cccnc1 (stereo not given)	?	34*	47	54*	55*	53*	48*
COc1cccc(NC(=O)CSC2=C(C#N)C(c3ccco3)C3=C(CCCC3=O)N2)c1 (stereo not given)	-26	76*	45	8	50*	67*	5
O=c1c(Cl)c(Cl)cnn1Cc1nnc(-c2ccccc2Br)o1	-66	-1	-11	94*	30*	16	22
CC(Cc1ccccc1)Nc1ncnc2c1ncn2C1OC(CO)C(O)C1O (stereo not given)	-23	.	.	.	.	.	.
O=C(c1cccc(N2CCCC2=O)c1)N1CCN(c2cccc(Cl)c2)CC1	12	.	13	.	44*	.	17
CCCCC(=O)Nc1ccc(C(=O)OC2CCCCC2)cc1	-11	10	-30	-13	24*	3	18
Cn1nccc1C(=O)N/N=C/c1c(O)ccc2ccccc12	92*	.	57	.	98*	.	29*
Cn1c(N2CCCC2)nc2c1c(=O)[nH]c(=O)n2C	16	.	-59	.	0	.	.
CCOc1ccc(NC(=O)C(Cc2ccccc2)N2C(=O)c3cccc4cccc(c34)C2=O)cc1 (stereo not given)	10	7	-15	2	4	0	.
COc1ccc(-c2cc(C(=O)N/N=C(\C)c3cccnc3)c3cc(C)ccc3n2)cc1OC	-14	.	-9	.	34*	.	19
Cc1sc(NC(=S)NC(=O)CCc2ccccc2)c(C(N)=O)c1C	.	75*	25	95*	27*	75*	71*
Nn1c(SCc2ccc(Br)cc2)nnc1-c1ccncc1	0	7	-3	5	-4	1	.
O=C1c2ccccc2C(=O)c2[nH]c(=O)[nH]c21	93*	.	47	.	101*	.	98*
COc1ccccc1-c1nnc(NC(=O)c2ccc(S(=O)(=O)N3CCCC3)cc2)o1	12	.	20	.	22*	.	5
NS(=O)(=O)c1ccc(NC(=O)COC(=O)COc2ccc(Cl)cc2)cc1	9	9	-5	-32	-4	4	.
CSCCOC(=O)c1[nH]c2c(c1C)C(=O)CC(c1ccco1)C2 (stereo not given)	33	73*	59	95*	74*	72*	48*
COc1ccc(N(CC(=O)Nc2cc(Cl)ccc2C)S(=O)(=O)c2c(C)noc2C)cc1	78*	.	43	.	64*	.	44*
COc1ccc(CC(=O)N/N=C/c2c(C)n(C)c3ccccc23)cc1OC	39	1	22	.	14	4	.
Cc1cc(N)n2ncc(-c3ccc(F)cc3)c2n1	-104	1	-115	-84	10	-5	.
CC1CCN(C(=O)COC(=O)c2ccc3c(c2)OCO3)CC1	-118	1	-42	-64	8	-3	.
COc1ccc(CCNc2ncnc3sc(C)cc23)cc1OC	77*	.	-38	.	27*	.	27*
